About 4,300 (8.3%) of roughly 52,000 compounds were called active. This is one part of a sample in which actives are shown more often than they occur. Cut-off read from the data, not from the text of the source: active = survival mostly below about 52% (no sharp cut-off); inactive = mostly above about 56%.

The subject of this experiment is DeltatarO mutant. Briefly: growth inhibition of S. aureus wild type versus tarO mutant, primary screen, teichoic acid synthesis inhibitors, RN4220, OD600 (AID 463173). Particulars: OD600, 18 h, stronger effect = lower value, screened at 18.75 µg/mL (by protocol).
For `CCOc1ccc2c(c1)[C@@H]1C=CC[C@@H]1[C@H](c1ccccc1Cl)N2`, the survival was -10% (active). `Cc1cccc(C)c1NC(=O)c1ccc2c(c1)nnn2C1CCCC1`: the survival was -5% (active). Take `O=C1CN(C(=O)COc2ccc(Cl)cc2Cl)C(c2ccc(F)cc2)c2cc(F)ccc2N1` (stereo unspecified): the survival was 47% (active). Consider `CNC(=O)CSc1nnc(NC(=O)Nc2ccccc2)s1`, for which the survival is 94% (inactive). Turning to `O=C(O)CSc1c[nH]c2ccccc12`, the survival is 84% (inactive). As for `Cc1ccc(C(=O)Nc2ccc3nc(N4CCCCC4)cc(C)c3c2)cc1F`, the survival was 55% (inactive).

With `NC(=O)c1cc2ccc(O)cc2oc1=O`, the survival is 74% (inactive).

Turning to `Fc1ccc(Nc2nc(SCc3ccc(Cl)cc3)nc3ccccc23)cc1`, the survival was 92% (inactive). Turning to `Cc1cc(=O)n(CC(=O)NC(C)c2ccccc2)c2c1c(C)nn2C` (stereo unspecified), the survival was 66% (inactive). The value for `COc1ccc(NC(=O)c2cnc(Nc3ccc(C)c(Cl)c3)c3ccccc23)c(OC)c1` was 63% (inactive). Take `Cc1ccc(C(C)C)c(OCC(=O)Nc2cc(-c3nc4ccccc4[nH]3)ccc2C)c1`: the survival is 71% (inactive). For the compound `Cc1ccc(Cn2c(C(=O)O)c(CNCc3ccc(OC(C)C)cc3)c3ccc(C)cc32)cc1`, the survival is 11% (active). For `CCc1ccccc1Nc1sc(C(=O)c2ccccc2)c(N)c1S(=O)(=O)c1ccccc1`, the survival was 119% (inactive). For the compound `CC1CCC(C(=O)NC(C(=O)OCC(=O)c2ccccc2)C(C)C)CC1` (stereo unspecified), the survival is 75% (inactive). In the case of `Oc1c(Br)cc(Br)cc1-c1nc2ccccc2s1`, the survival is 126% (inactive). Take `Nc1cccc(-c2cn3ccccc3n2)c1`: the survival is 96% (inactive). For `COc1cccc(NC(=O)C(=O)NCC(c2cccnc2)N2CCN(c3ccccc3)CC2)c1` (stereo unspecified), the survival is 97% (inactive).

In the case of `O=C(NC1CC(=O)N(c2cccc(F)c2)C1)c1ccc(S(=O)(=O)N2CCOCC2)cc1` (stereo unspecified), the survival was 76% (inactive). Take `COc1ccc(NC(=O)c2oc3ccccc3c2NC(=O)C2CCCCC2)c(OC)c1`: the survival was 74% (inactive). For the compound `Cc1oc2ccc(O)c(CN3CCN(Cc4ccccc4)CC3)c2c1C(=O)Nc1ccccc1`, the survival was 68% (inactive). With `Cc1ccc(-c2nc3cc(Cl)ccc3o2)cc1NC(=O)COc1ccc(F)cc1` the figure was 53% (inactive).

For the compound `Cc1ccc2onc(CC(=O)N3CCN(c4ccc(F)cc4)CC3)c2c1`, the survival was 41% (active).

For `Cc1ccc(C)c(Nc2ncnc3c2cnn3-c2ccc(F)cc2)c1`, the survival was -1% (active). The value for `COC(=O)c1ccc(-c2nc(-c3ccc(OC)c(OC)c3)no2)cc1` was 64% (inactive); that for `CCOC(=O)c1ccc(CN(Cc2ccc(Br)cc2)S(=O)(=O)c2cccc(Cl)c2C)cc1` was 84% (inactive); that for `COc1ccc(C2CC(=O)N(Cc3ccc(F)cc3)c3ccccc3S2)cc1` (stereo unspecified) was 28% (active).

In the case of `CN1CCN(C(=O)c2ccccc2C(=O)O)CC1`, the survival is 96% (inactive).

As to `COc1ccc(CCN2C(=O)NC(NC(=O)c3ccccc3OC)(C(F)(F)F)C2=O)cc1OC` (stereo unspecified), the survival was 77% (inactive).

For `Cc1ccnc(NC(c2cccc(O)c2)c2ccc3ccc(C)nc3c2O)c1` (stereo unspecified), the survival was 68% (inactive). `CCOC(=O)c1cnc2ccccc2c1NCCc1ccc(OC)c(OC)c1`: the survival is 33% (active).

For `O=C(OCc1ccccc1F)c1ccc(-c2nnn(Cc3ccccc3)n2)cc1`, the survival is 122% (inactive). Regarding `COC(=O)c1ccc(C(=O)OC)c(NC(C)=O)c1`, the survival was 73% (inactive). In the case of `CN(C)CCNC(=O)c1ccc(-n2c(-c3ccccc3)cc3c2CCCCC3)cc1`, the survival was 53% (inactive).

As for `Cc1c(C(=O)NCCc2ccccc2)cccc1-n1cnc2cccnc21`, the survival is 75% (inactive). On to `c1coc(CNc2ncnc3sc4c(c23)CCCC4)c1`, for which the survival was 107% (inactive). With `CCCS(=O)(=O)Nc1cc(-c2cn3cccc(C)c3n2)ccc1C` the figure was 59% (inactive); with `Cc1ccc2nc(N(CCCN(C)C)C(=O)c3ccc(Br)s3)sc2c1`, 77% (inactive). As for `C=CCc1c(C)[nH]c2ccccc2c1=O`, the survival was 98% (inactive).

On to `CCC(=O)N1CCc2cc(CNS(=O)(=O)c3ccc(NC(=O)CC(C)C)cc3)ccc21`, for which the survival is 86% (inactive). Turning to `CCc1ccc(NC(=O)CC2C(=O)N(c3cccc(C)c3)C(=O)N2Cc2cccs2)cc1` (stereo unspecified), the survival was 20% (active). On to `CCc1ccc(OC(C)C(=O)Nc2c(C(=O)c3ccccc3)oc3ccccc23)cc1` (stereo unspecified), for which the survival is 38% (inactive). The value for `O=C(NC1CCCCC1)NC1CCN(Cc2nnnn2Cc2ccc3c(c2)OCO3)CC1` was 88% (inactive); that for `CCOc1ccc(NC(=O)Cn2cc(C(=O)c3ccc(C)c(C)c3)c(=O)c3cc(OC)c(OC)cc32)cc1` was 95% (inactive); that for `O=c1c2cc3c(cc2n(Cc2cccc(Cl)c2)c(=O)n1Cc1nc(-c2ccccc2)no1)OCO3` was 61% (inactive). With `Cc1cccc2sc(N3CCN(C(=O)CS(=O)(=O)c4ccc(F)cc4)CC3)nc12` the figure was 102% (inactive); with `O=S(=O)(c1ccc(F)cc1)N(Cc1nc(-c2ccccc2)no1)C1CCCCC1`, 45% (active); with `Cc1cc2ncn(CCC(=O)NC(C)(C)C)c2cc1C`, 95% (inactive).

For the compound `COc1cc(OC)cc(C(=O)Nc2cc(-c3nc4cccnc4s3)ccc2C)c1`, the survival is 43% (active). With `COC(=O)c1c(N)n(-c2ccc(OC)c(Cl)c2)c2nc3ccccc3nc12`, the survival was 93% (inactive). On to `Cc1cccc(N2CCN(CC(=O)NCc3cccs3)CC2)c1C`, for which the survival was 101% (inactive). Take `Cc1ccccc1CNC(=O)c1ccc(CSc2nc3cccnc3n2Cc2ccccc2)cc1`: the survival is 55% (inactive). `COc1ccc(-c2cc(C(=O)Nc3ccn(Cc4ccc(C)cc4)n3)no2)cc1OC`: the survival is 57% (inactive). With `CCOc1ccc(N(CC)C(=O)c2cc3c(s2)-c2ccc(Cl)cc2SC3)cc1` the figure was 81% (inactive); with `O=C(c1cccn1-c1nnc(N2CCCC2)s1)N1CCN(c2ccccc2)CC1`, 25% (active); with `COc1cccc(CN(C(=O)COc2ccc(Cl)c(C)c2)C2CCS(=O)(=O)C2)c1` (stereo unspecified), 71% (inactive). As for `CCC(C)c1ccc(NC(=O)CSc2nncn2N)cc1` (stereo unspecified), the survival is 76% (inactive). The value for `CCC1CN(C(=O)N2CCC(C(=O)N3CCN(c4ccccc4F)CC3)CC2)c2ccccc2O1` (stereo unspecified) was 97% (inactive); that for `COc1ccccc1CNc1nc2ccc(C)cc2n2nnnc12` was 17% (active). With `COc1ccc(C(=O)NCC(c2ccc3c(c2)OCO3)N2CCN(C)CC2)cc1` (stereo unspecified) the figure was 47% (active); with `Clc1ccc(CNc2ncnc3onc(-c4ccc(Cl)cc4)c23)cc1`, 133% (inactive); with `COc1ccc(OC)c(C2NC(=O)NC(C)=C2C(=O)Nc2cc(C)cc(C)c2)c1` (stereo unspecified), 47% (inactive). For the compound `CCOc1cc2[nH]c(=O)n(CCCC(=O)N3CCN(c4cccc(Cl)c4)CC3)c(=O)c2cc1OCC`, the survival is 81% (inactive). Take `COc1ccc(-c2nc(C)c(CCNC(=O)c3c(F)cccc3F)s2)cc1`: the survival was 84% (inactive).

In the case of `CCc1ccc2occ(CC(=O)Nc3sc4c(c3C(=O)OC)CCC4)c2c1`, the survival is 70% (inactive). With `Cc1[nH]c2ccc(F)cc2c1CCNC(=O)c1cc2cc(Cl)ccc2oc1=O`, the survival was 52% (inactive).

Regarding `CCOC(=O)CSc1nnc2n(-c3ccccc3)c(=O)c3c4c(sc3n12)COC(C(C)C)C4` (stereo unspecified), the survival is 74% (inactive). As to `CCCCNC(=O)CCC1N=C2c3ccccc3N=C(SCC(=O)NCCc3ccc(OC)c(OC)c3)N2C1=O` (stereo unspecified), the survival is 64% (inactive). Turning to `COc1cccc(NC(=O)CC2Nc3cc(C)c(C)cc3NC2=O)c1` (stereo unspecified), the survival is 89% (inactive). `O=S(=O)(c1ccc2nc(Nc3ccc(Br)cc3F)ccc2c1)N1CCCCC1`: the survival is 70% (inactive). With `CCOc1ccc(NC(=O)Cn2c(=O)n(Cc3ccco3)c(=O)c3ccc(C(=O)NC4CCCC4)cc32)cc1` the figure was 97% (inactive); with `CCc1cccc(NC(=O)c2ccc(NC(=O)N3CCSc4ncccc43)cc2)c1`, -1% (active). The value for `Cn1c(=N)n(CC(=O)c2ccc(-c3ccccc3)cc2)c2ccccc21` was 106% (inactive); that for `CCCCN1C(=O)c2[nH]nc(-c3ccccc3O)c2C1c1ccc(OCc2ccccc2)cc1` (stereo unspecified) was 43% (active).

Regarding `Cc1nn(C)c2c1c(C(F)(F)F)cc(=O)n2CC(=O)NCc1ccccc1Cl`, the survival was 80% (inactive). As for `CC(=O)Nc1ccc(C(=O)NCCN2CCOCC2)cc1`, the survival is 96% (inactive). As to `Fc1cccc(Cl)c1Cn1c(-c2cccs2)nc2ccccc21`, the survival is 21% (active).

`O=C(NCc1cccnc1)C(=O)NCC(c1cccnc1)N1CCN(c2ccccc2)CC1` (stereo unspecified): the survival was 53% (inactive). For `CC(=O)c1cccc(NC(=O)c2ccc(-n3c(C)nnc3C)cc2)c1`, the survival is 70% (inactive). Consider `N#Cc1cn(-c2ccccc2)nc1-c1cccnc1`, for which the survival is 73% (inactive). In the case of `Cc1cc(C(=O)NCc2ccccc2Cl)c2c(C)nn(-c3cccc(F)c3)c2n1`, the survival was 68% (inactive). With `COc1ccc(-c2ccc3c(N)c(C(=O)NCc4ccc(C)cc4)sc3n2)cc1` the figure was 69% (inactive); with `O=C(O)c1cccc2cc[nH]c12`, 101% (inactive); with `O=C(COc1ccc(F)cc1)NCc1ccc2c(c1)CCN2C(=O)c1ccccc1`, 81% (inactive).

For `CCOc1nc(-c2ccc(C)cc2)ccc1-c1noc(-c2ccccc2F)n1`, the survival is 54% (inactive). For `Cc1cccc(NC(=O)C2CCCN2S(=O)(=O)c2ccc3nc(-c4ccccc4)[nH]c3c2)c1` (stereo unspecified), the survival is 37% (active). With `CCOc1ccc(OCC)c(NC(=O)c2cnn(-c3ccc(F)cc3)c2-n2cccc2)c1`, the survival is 80% (inactive). In the case of `CCOc1ccc(NC(=O)C(CC)n2nc(-c3ccc(C)c(C)c3)ccc2=O)cc1` (stereo unspecified), the survival was 68% (inactive). Take `CCOc1nc(NC(=O)NS(=O)(=O)Oc2ccccc2)nc(-c2ccccc2)n1`: the survival is 70% (inactive). On to `COc1ccc(S(=O)(=O)NCCc2csc3nc(-c4ccccc4)nn23)cc1OC`, for which the survival is 72% (inactive).

For `CCc1ccc(CN(C(=O)c2cc(=O)c3ccc(C)cc3o2)C2CCS(=O)(=O)C2)cc1` (stereo unspecified), the survival was 107% (inactive). As to `CCC1Oc2ccccc2N(CC(=O)NCCc2ccc(OC)c(OC)c2)C1=O` (stereo unspecified), the survival is 115% (inactive). As to `COc1ccc(-c2nnn(CC(=O)N(CC(=O)NCc3ccccc3)c3ccc4c(c3)OCCO4)n2)cc1OC`, the survival is 69% (inactive). With `Cc1c(-c2nsc(NC(=O)c3ccccc3)n2)nnn1-c1ccc(C(F)(F)F)c(Cl)c1`, the survival was 86% (inactive). With `CCOc1ccc(NC(=O)CSc2nc3ccccc3nc2N2CCOCC2)cc1` the figure was 87% (inactive).

With `Cc1ccc(NC(=O)C(=O)NCC(c2ccc3c(c2)OCO3)N2CCN(C)CC2)cc1C` (stereo unspecified), the survival was 68% (inactive). In the case of `Cc1ccccc1CCNC(=O)c1cc2cc(S(=O)(=O)N3CCCCC3)ccc2n1C`, the survival was 20% (active).

The values are drawn from PubChem BioAssay AID463173 (ICCB-Longwood Screening Facility, Harvard Medical School, 2010).
